The subject of one assay is human monocyte-derived macrophages (polarized). The assay is described as follows: cell shape (eccentricity) Z-score vs DMSO control; higher = more elongated, M2-like morphology. Particulars: 5 µM; 24 h; macrophage state: M1-polarized (IFNg + TNFa), cytokines present during treatment. The procedure:
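Primary-screen hits were rescreened on polarized hMDMs with the differentiating cytokines (IL-4 + IL-13 or IFNg + TNFa) kept in the medium during treatment with compound at 5 uM for 24 h. The eccentricity Z-score vs DMSO wells is averaged over experiments.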
In the case of `CC1(C)CC[C@]2(C(=O)O)CC[C@]3(C)C(=CCC4[C@@]5(C)CC[C@@H](O)C(C)(C)C5CC[C@]43C)C2C1` (stereo not given in full), the “cell shape (Z-score)” value was -1.9.

Regarding `Nc1ncnc2n[nH]c(Nc3ccc(F)cc3)c12`, the “cell shape (Z-score)” value amounted to 3.71.

With `CC(C)(C)OC(=O)Nc1ccc(-c2cc(C(=O)NCCCCCCC(=O)NO)no2)cc1`, the “cell shape (Z-score)” value was -0.14.

For `C[C@@]1(C(=O)Nc2ccc(F)nc2)CCCN1c1nc(Nc2cc(C3CC3)n[nH]2)c2cccn2n1`, the “cell shape (Z-score)” value is 5.79.

As for `CC1CNCCN1S(=O)(=O)c1cccc2cnccc12` (stereo not given), the “cell shape (Z-score)” value is -1.72.

As to `Nc1nc2ccc(OC(F)(F)F)cc2s1`, the “cell shape (Z-score)” value is -5.46.

`c1cc(-c2cnn3cc(-c4ccc(OCCN5CCCCC5)cc4)cnc23)ccn1`: the “cell shape (Z-score)” value came out at 1.96.

Turning to `NC(N)=NCCNS(=O)(=O)c1cccc2cnccc12`, the “cell shape (Z-score)” value was -4.47.

As for `COc1ccc(N(C(=O)c2ccccc2)S(=O)(=O)c2cc(OC)ccc2OC)cc1`, the “cell shape (Z-score)” value was -2.07.

In the case of `CC1(C)C[C@@H]1C(=O)N/C(=C\CCCCSC[C@H](N)C(=O)O)C(=O)O`, the “cell shape (Z-score)” value was 5.

Turning to `O=c1cc(-c2ccc(O)cc2)oc2cc(O)ccc12`, the “cell shape (Z-score)” value amounted to 2.2.

Turning to `CC1=C(/C=C/C(C)=C/C=C/C(C)=C/C(=O)O)C(C)(C)CCC1`, the “cell shape (Z-score)” value turned out to be 7.03.

On to `COc1ccc(-c2oc3ccccc3c(=O)c2O)cc1OC`, for which the “cell shape (Z-score)” value is -0.838.

Turning to `COc1cc(OC)c(/C=C/S(=O)(=O)Cc2ccc(OC)c(NCC(=O)O)c2)c(OC)c1`, the “cell shape (Z-score)” value is -2.86.

As to `COc1ccc2c(c1OC)CN(C)CCc1cc3c(cc1C(=O)C2)OCO3`, the “cell shape (Z-score)” value is -5.59.

For the compound `CC(C)(C)c1cc(C(=O)/C=C/c2ccc(C(=O)O)cc2)cc(C(C)(C)C)c1`, the “cell shape (Z-score)” value was -7.58.

Take `COc1c(OC)c2occc2c2oc(=O)ccc12`: the “cell shape (Z-score)” value was -1.24.

`Cc1onc(-c2ccccc2)c1-c1ccc(S(N)(=O)=O)cc1`: the “cell shape (Z-score)” value came out at 7.67.

The same assay, now with this note: 5 µM; 24 h; macrophage state: M2-polarized (IL-4 + IL-13), cytokines present during treatment.
As to `CCC[C@H](NC(=O)/C(C#N)=C/c1cccc(Br)n1)c1ccccc1`, the “cell shape (Z-score)” value was -2.53.

Take `Cc1cc(CC(C)CC(C)(C)C)n(O)c(=O)c1` (stereo not given): the “cell shape (Z-score)” value is 0.506.

`Oc1ccc(/C=C/c2cc(O)cc(O)c2)cc1`: the “cell shape (Z-score)” value is -0.6.

With `C=C(NC(=O)C(=C)NC(=O)c1csc(C2=N[C@@H]3c4csc(n4)[C@H]4NC(=O)c5csc(n5)[C@H]([C@](C)(O)[C@@H](C)O)NC(=O)[C@H]5CSC(=N5)/C(=C/C)NC(=O)[C@H]([C@@H](C)O)NC(=O)c5csc(n5)[C@]3(CC2)NC(=O)[C@H](C)NC(=O)C(=C)NC(=O)[C@H](C)NC(=O)[C@H]([C@@H](C)CC)N[C@@H]2C=Cc3c([C@H](C)O)cc(nc3[C@H]2O)C(=O)O[C@@H]4C)n1)C(N)=O`, the “cell shape (Z-score)” value is -11.

Turning to `Oc1ccc(-c2nc(-c3ccc(F)cc3)c(-c3ccncc3)[nH]2)cc1`, the “cell shape (Z-score)” value is -2.38.

Consider `O=C1c2ccccc2-c2nc3nonc3nc21`, for which the “cell shape (Z-score)” value is -2.4.

In the case of `C=C(C(=O)O)[C@@H]1CC[C@@]2(C)CC[C@H](O)[C@@]2(C(C)=O)C1`, the “cell shape (Z-score)” value was -6.45.

For the compound `C[C@H]1CN([C@@H](C)CO)S(=O)(=O)c2ccc(C#Cc3ccncc3)cc2O[C@@H]1CN(C)C(=O)Nc1ccc2c(c1)OCO2`, the “cell shape (Z-score)” value stood at 5.87.

For the compound `COc1ccc(C(=O)CC2(O)C(=O)Nc3c(Cl)ccc(Cl)c32)cc1` (stereo not given), the “cell shape (Z-score)” value was -16.1.

For `CN1c2ccccc2C(=O)N2CCc3c([nH]c4ccccc34)[C@@H]21`, the “cell shape (Z-score)” value is -7.76.

Take `c1ccc2cc(C3=NCCN3)ncc2c1`: the “cell shape (Z-score)” value is 0.271.

In the case of `COc1ccc(C[C@H](N)C(=O)N[C@H]2[C@@H](O)[C@H](n3cnc4c(N(C)C)ncnc43)O[C@@H]2CO)cc1`, the “cell shape (Z-score)” value was -12.5.

As for `O=C(O)CN1C(=O)c2cccc3cccc(c23)C1=O`, the “cell shape (Z-score)” value came to 9.63.

In the case of `C=C1C(=O)O[C@@H]2C3=C(C)CC[C@]34O[C@@H](C[C@@H]4C)[C@H]12`, the “cell shape (Z-score)” value was found to be 13.

As to `O=C1NC(=O)/C(=C/c2ccc3nccc(-c4ccncc4)c3c2)S1`, the “cell shape (Z-score)” value is -2.56.

Turning to `CCOc1nc2cccc(C(=O)OC(C)OC(=O)OC3CCCCC3)c2n1Cc1ccc(-c2ccccc2-c2nn[nH]n2)cc1` (stereo not given), the “cell shape (Z-score)” value was -2.81.

Regarding `COCCCOc1ccnc(C[S+]([O-])c2nc3ccccc3[nH]2)c1C` (stereo not given), the “cell shape (Z-score)” value was found to be 1.52.
